We go through 35 compounds from PubChem BioAssay.

The structures appear in SMILES notation. A number with no mark means an inactive call. Activity calls are given as the source filed them.

The test can be described thus: plasmodial surface anion channel blockers, osmotic lysis – cell-based, P. falciparum Indochina, OD700, 1 h, primary screen (AID 1154). Conditions: P. falciparum Indochina infected RBC osmotic lysis, higher = more signal, called active from +8 up or from −8 down.
`COC(=O)[C@@]1(Cc2ccc(F)cc2)[C@H]2c3cc(C(=O)N(C)C)n(CCF)c3C[C@H]2CN1C(=O)c1ccccc1`: the z-score was 2.02.

For the compound `COC(=O)[C@@]1(Cc2ccccc2)[C@H]2c3cc(C(=O)N(C)C)n(Cc4ccc(Cl)c(C(F)(F)F)c4)c3C[C@H]2CN1C(=O)c1ccccc1`, the z-score was 2.46.

`COc1ccc(NN2C(C(O)c3ccc(F)cc3)C=CC3C(=O)N(C4CCCCC4)C(=O)C32)cc1` (stereo not given): the z-score was 5.76.

As for `[N-]=[N+]=NCc1ccccc1C[C@@]1(C(N)=O)N=C(c2ccc(OCCCO)cc2)O[C@@H]1c1ccccc1N=[N+]=[N-]`, the z-score is 32.4 (active).

With `O=C1O[C@H](c2ccccc2)[C@H](c2ccccc2)N2[C@H]1[C@@H](C(=O)Nc1nc3ccccc3s1)[C@]1(C(=O)Nc3ccccc31)[C@H]2c1ccccc1OCCO`, the z-score was 7.3.

With `CC(C)c1ccc(NN2C(C(O)C(C)c3ccccc3)C=CC3C(=O)N(c4ccccc4)C(=O)C32)cc1` (stereo not given), the z-score was 0.187.

Take `COCCCNC(=O)[C@]1(Cc2ccccc2N=[N+]=[N-])N=C(c2ccc(OCCCO)cc2)O[C@@H]1c1ccccc1`: the z-score is 28.8 (active).

As for `COC(=O)[C@@]1(Cc2ccc(OC)cc2)[C@H]2c3cc(C(=O)N(C)C)n(Cc4c(CO)[nH]cc(C)c4=O)c3C[C@H]2CN1C(=O)c1ccccc1`, the z-score was 2.77.

`COC(=O)C(CC#Cc1ccc2c(c1)[C@]1(C(=O)N2)[C@H](c2ccc(OCCO)cc2)N2[C@H](c3ccccc3)[C@H](c3ccccc3)OC(=O)[C@H]2[C@@H]1C(N)=O)C(=O)OC`: the z-score was 3.9.

Take `O=C1N(Cc2ccccc2)Cc2ccccc2C[C@@]12COC(c1ccc(OCCCO)cc1)=N2`: the z-score was 20.3 (active).

Consider `COCCCNC(=O)[C@@]1(c2ccc([N+](=O)[O-])cc2)CC(=O)N(C2CCCCC2)[C@@H]1c1ccc(CO)cc1I`, for which the z-score is 12.6 (active).

With `CO[C@H]1O[C@H](CO)[C@@H](OC(=O)Nc2ccccc2)[C@@H]2OC(=O)[C@@H](Cc3ccccc3)C/C=C/C[C@H](Cc3ccccc3)C(=O)O[C@@H]12`, the z-score was 0.131.

`O=C1O[C@@H](c2ccccc2)[C@@H](c2ccccc2)N2[C@@H](c3ccc(OCCO)cc3)[C@]3(C(=O)Nc4ccc(C#CC5=CCCCC5)cc43)[C@@H](C(=O)Nc3nc4ccccc4s3)[C@H]12`: the z-score was 1.88.

Take `COCCOC(=O)N1C(=O)[C@@]2(c3cc(C#CC4(O)CCCCCC4)ccc31)[C@H](C(N)=O)[C@H]1C(=O)O[C@H](c3ccccc3)[C@H](c3ccccc3)N1[C@@H]2c1ccc(OCCO)cc1`: the z-score was 3.59.

With `COC(=O)C(CC#Cc1ccc2c(c1)[C@]1(C(=O)N2)[C@H](C(N)=O)[C@H]2C(=O)O[C@H](c3ccccc3)[C@H](c3ccccc3)N2[C@@H]1c1ccccc1OCCO)C(=O)OC`, the z-score was 14.2 (active).

Consider `Cc1ccc(S[C@]2(C(=O)NCC(C)C)CC(=O)N(C(C)C)[C@@H]2c2ccc(CO)cc2I)cc1`, for which the z-score is 4.28.

For `CN1C2C=C(c3ccc(CO)cc3)C(C3C(=O)N(C(N)=O)C(=O)C32)C1C1CC1` (stereo not given), the z-score was 0.944.

`[N-]=[N+]=NCc1ccccc1[C@H]1OC(c2ccc(OCCCO)cc2)=N[C@@]1(CCS(=O)(=O)c1ccccc1)C(=O)O`: the z-score was 20.5 (active).

In the case of `COC(=O)[C@@]1(Cc2ccc(F)cc2)[C@H]2c3cc(C(=O)N4CCCC4)n(Cc4ccc(OC(F)(F)F)cc4)c3C[C@H]2CN1C(=O)c1ccccc1`, the z-score was 0.498.

Turning to `C[N+](C)(C)CCCC[C@@H]1NC(=O)[C@H]2C[C@@H](C(=O)O)[C@@H](c3ccc(O)cc3)N2C1=O`, the z-score was 3.34.

For `CN1C(=O)C2CC=C(C3=CCO[C@@H]3[C@H]3CCCN3S(=O)(=O)c3ccccc3[N+](=O)[O-])CC2C1=O` (stereo not given in full), the z-score is 5.38.

For the compound `COC(=O)[C@@]1(Cc2ccc(F)cc2)[C@H]2c3cc(C(=O)N4CCCC4)n(Cc4ccc(C(F)(F)F)nc4)c3C[C@H]2CN1C(=O)c1ccccc1`, the z-score was 2.37.

With `C=C(CCCC)/C(=C/C[C@@H](OC(C)=O)c1cccc(OCCO)c1)c1cc(C(=O)OC)ccc1OC`, the z-score is 17.4 (active).

`O=C/C=C/c1ccc(-c2ccccc2)cc1`: the z-score was 2.39.

On to `O=C1O[C@H](c2ccccc2)[C@H](c2ccccc2)N2[C@H]1[C@@H](C(=O)N1CCCCCCC1)[C@]1(C(=O)Nc3ccc(C#CCCO)cc31)[C@H]2c1ccc(O)cc1`, for which the z-score is 1.01.

For `C=CCNC(=O)[C@H]1[C@@H]2C(=O)O[C@@H](c3ccccc3)[C@@H](c3ccccc3)N2[C@@H](c2ccc(O)cc2)[C@]12C(=O)Nc1ccc(C#CCC(C(=O)OC)C(=O)OC)cc12`, the z-score is 8.47 (active).

For the compound `C[C@]1(C(=O)O)c2ccccc2C(=O)N(Cc2cc(C(F)(F)F)cc(C(F)(F)F)c2)[C@H]1c1ccc(CO)cc1`, the z-score is 1.8.

On to `C=CCOC(=O)[C@H]1[C@@H]2C(=O)O[C@@H](c3ccccc3)[C@@H](c3ccccc3)N2[C@@H](c2ccc(OCCOC(=O)[C@H]3C[C@H]4C(=O)NCC(=O)N4[C@H]3c3ccc(O)cc3)cc2)[C@]12C(=O)Nc1ccccc12`, for which the z-score is 2.42.

In the case of `COc1ccc([Si](C)(C)[C@H]2[C@H](CC(=O)N3CCC[C@H]3CO)O[C@@]3(C(=O)N(Cc4cccc(N5CCCCC5=O)c4)c4ccccc43)[C@@H]2C)cc1`, the z-score was 4.11.

As to `C=CCNC(=O)[C@H]1[C@@H]2C(=O)O[C@@H](c3ccccc3)[C@@H](c3ccccc3)N2[C@@H](c2ccc(O)cc2)[C@]12C(=O)N(C(=O)OCCOC)c1ccc(C#Cc3ccc(OC)cc3)cc12`, the z-score is 2.57.

For the compound `O=C(CS)NCCCCCCNC(=O)[C@H]1C[C@H]2C(=O)NCC(=O)N2[C@H]1c1cccc(OCCO)c1`, the z-score is 2.16.

For the compound `COc1cc(Cc2cc3c(c(-c4ccccc4)n2)[Si](C(C)C)(C(C)C)OC3)cc(OC)c1OC`, the z-score is 1.62.

For `Cc1c(NC(=O)/C(C#N)=C/C=C/c2ccc([N+](=O)[O-])cc2)c(=O)n(-c2ccccc2)n1C`, the z-score was 2.74.

Consider `CCOC(=O)C[C@H]1[C@H](OC(=O)c2ccccc2-c2ccccc2)[C@@H](NC(=O)CC(C)C)c2cc(OCCCO)ccc2N1C(=O)c1ccccc1`, for which the z-score is 0.0883.

As to `COCCOC(=O)N1C(=O)[C@@]2(c3cc(C#CCNC(N)=O)ccc31)[C@H](c1ccc(O)cc1)N1[C@H](c3ccccc3)[C@H](c3ccccc3)OC(=O)[C@H]1[C@@H]2C(=O)N1CCc2cc(OC)c(OC)cc2C1`, the z-score was 1.67.
